Measured values from the supplement of paper PMC10849652.
Targets with a hit are over-represented here; the source holds about 7,900 in all. About 0.6% of all pairs of compound and target were hits.

How the values were obtained:
Assay in all cases: log2 fold change, soluble protein after heating vs DMSO (PISA); higher = thermal stabilisation; K562 cells, 10 uM, 30 min; active = over 0.2 and 3.5 SD of the protein, either way, in both replicates (recomputed)
[1] = compound: CS(=O)(=O)c1ccc(-c2cnc(N)c(C(=O)Nc3ccccc3)n2)cc1
In short: (§1)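 Thermal stability values are relative to control samples and come from duplicates. They are expressed as log2 fold changes. For measurement, K562 cells (2×10^6 cells/mL) received 10 μM compound for 30 min, and aliquots were heated for 3 min over 48°C-58°C, pooled, and extracted at 4°C in PBS with 0.5% NP-40. Soluble protein, the supernatant after 21,000xg for 90 min, was quantified by TMTpro 16plex LC-MS/MS with equalised channel sums.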

[2] = compound: C[C@@H](Oc1cc(-c2cnn(C3CCNCC3)c2)cnc1N)c1c(Cl)ccc(F)c1Cl [crizotinib]
In short: as §1

[3] = compound: C[C@@H]1COCCN1C2=NC(=NC(=C2)C3(CC3)S(=O)(=O)C)C4=C5C=CNC5=CC=C4
In short: as §1

[4] = compound: Cc1cc(Nc2cc(CN3CCOCC3)c3nc(C)c(Cc4ccc(Cl)cc4F)n3n2)n[nH]1 [gandotinib]
In short: as §1

[5] = compound: Cc1ccc(-n2nc(C(C)(C)C)cc2NC(=O)Nc2ccc(OCCN3CCOCC3)c3ccccc23)cc1 [doramapimod]
In short: as §1

[6] = compound: C[C@H](C1=CC=C(C=C1)C(=O)NC2=C3C=CNC3=NC=C2)N
In short: as §1

[7] = compound: C[C@H](Nc1ncnc2nc[nH]c12)c1cc2cccc(Cl)c2c(=O)n1-c1ccccc1 [duvelisib]
In short: as §1

[8] = compound: Cc1cc(Nc2cc(N3CCN(C)CC3)nc(Sc3ccc(NC(=O)C4CC4)cc3)n2)n[nH]1 [tozasertib]
In short: as §1

[9] = compound: Cc1cc(SCc2sc(-c3ccc(C(F)(F)F)cc3)nc2C)ccc1OCC(=O)O
In short: as §1

[10] = compound: Cc1ccc(C(=O)N(CCCN)[C@@H](c2nc3cc(Cl)ccc3c(=O)n2Cc2ccccc2)C(C)C)cc1 [ispinesib]
In short: as §1

Measured: log2 fold change

GOLGA6B (UniProt A6NDN3)
Chain of UniProt A6NDN3 (A6NDN3 whole entry, looked up): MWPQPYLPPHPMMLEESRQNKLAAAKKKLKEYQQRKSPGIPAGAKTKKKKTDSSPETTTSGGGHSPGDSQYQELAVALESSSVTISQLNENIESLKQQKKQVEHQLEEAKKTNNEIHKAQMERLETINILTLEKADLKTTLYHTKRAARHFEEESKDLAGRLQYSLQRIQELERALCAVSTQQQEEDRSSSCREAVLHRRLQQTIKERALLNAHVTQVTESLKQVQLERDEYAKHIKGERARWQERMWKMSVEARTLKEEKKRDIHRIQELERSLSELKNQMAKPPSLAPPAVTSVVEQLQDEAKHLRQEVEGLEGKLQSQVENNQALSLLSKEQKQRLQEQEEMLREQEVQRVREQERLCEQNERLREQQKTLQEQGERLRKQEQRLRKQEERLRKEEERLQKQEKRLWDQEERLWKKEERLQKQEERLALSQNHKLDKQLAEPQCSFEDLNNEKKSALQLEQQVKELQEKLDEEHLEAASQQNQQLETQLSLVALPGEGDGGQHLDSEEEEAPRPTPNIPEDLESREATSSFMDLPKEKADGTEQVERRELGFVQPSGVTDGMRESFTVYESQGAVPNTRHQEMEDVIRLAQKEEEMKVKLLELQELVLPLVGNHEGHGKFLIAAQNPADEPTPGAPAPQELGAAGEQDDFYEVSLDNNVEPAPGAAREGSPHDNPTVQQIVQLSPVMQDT
inactive: [1] -0.003 | [2] 0.05 | [3] 0.036 | [4] 0.404 | [5] -0.139

GPD1 (UniProt P21695)
inactive: [1] -0.036 | [3] 0.034 | [6] -0.482 | [7] 0.124 | [4] 0.094 | [8] -0.072 | [9] -0.034 | [10] 0.046

HDAC10 (UniProt Q969S8)
inactive: [6] -0.045 | [7] 0.04 | [4] 0.008 | [8] -0.113 | [9] 0.042 | [10] 0.065

HS1BP3 (UniProt Q53T59)
Chain of UniProt Q53T59 (Q53T59 whole entry, looked up): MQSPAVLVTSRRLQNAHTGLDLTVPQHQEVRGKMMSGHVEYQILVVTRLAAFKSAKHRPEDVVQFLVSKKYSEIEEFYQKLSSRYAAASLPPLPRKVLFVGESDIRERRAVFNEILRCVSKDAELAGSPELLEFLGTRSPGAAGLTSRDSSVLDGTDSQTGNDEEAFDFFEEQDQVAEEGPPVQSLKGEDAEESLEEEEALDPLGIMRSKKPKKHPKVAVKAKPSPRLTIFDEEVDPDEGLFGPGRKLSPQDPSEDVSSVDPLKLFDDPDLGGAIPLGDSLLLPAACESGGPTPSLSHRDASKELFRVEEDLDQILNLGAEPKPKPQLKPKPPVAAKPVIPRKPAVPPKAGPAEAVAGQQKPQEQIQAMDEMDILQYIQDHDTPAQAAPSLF
inactive: [1] 0.06 | [2] -0.044 | [3] 0.028 | [6] 0.143 | [7] 0.096 | [9] -0.012 | [5] 0.089 | [10] -0.165

GREB1 (UniProt Q4ZG55)
inactive: [1] 0.121 | [2] 0.163 | [3] -0.046 | [6] 0.12 | [8] -0.171 | [5] -0.007

GSE1 (UniProt Q14687)
Chain of UniProt Q14687 (Q14687 whole entry, looked up): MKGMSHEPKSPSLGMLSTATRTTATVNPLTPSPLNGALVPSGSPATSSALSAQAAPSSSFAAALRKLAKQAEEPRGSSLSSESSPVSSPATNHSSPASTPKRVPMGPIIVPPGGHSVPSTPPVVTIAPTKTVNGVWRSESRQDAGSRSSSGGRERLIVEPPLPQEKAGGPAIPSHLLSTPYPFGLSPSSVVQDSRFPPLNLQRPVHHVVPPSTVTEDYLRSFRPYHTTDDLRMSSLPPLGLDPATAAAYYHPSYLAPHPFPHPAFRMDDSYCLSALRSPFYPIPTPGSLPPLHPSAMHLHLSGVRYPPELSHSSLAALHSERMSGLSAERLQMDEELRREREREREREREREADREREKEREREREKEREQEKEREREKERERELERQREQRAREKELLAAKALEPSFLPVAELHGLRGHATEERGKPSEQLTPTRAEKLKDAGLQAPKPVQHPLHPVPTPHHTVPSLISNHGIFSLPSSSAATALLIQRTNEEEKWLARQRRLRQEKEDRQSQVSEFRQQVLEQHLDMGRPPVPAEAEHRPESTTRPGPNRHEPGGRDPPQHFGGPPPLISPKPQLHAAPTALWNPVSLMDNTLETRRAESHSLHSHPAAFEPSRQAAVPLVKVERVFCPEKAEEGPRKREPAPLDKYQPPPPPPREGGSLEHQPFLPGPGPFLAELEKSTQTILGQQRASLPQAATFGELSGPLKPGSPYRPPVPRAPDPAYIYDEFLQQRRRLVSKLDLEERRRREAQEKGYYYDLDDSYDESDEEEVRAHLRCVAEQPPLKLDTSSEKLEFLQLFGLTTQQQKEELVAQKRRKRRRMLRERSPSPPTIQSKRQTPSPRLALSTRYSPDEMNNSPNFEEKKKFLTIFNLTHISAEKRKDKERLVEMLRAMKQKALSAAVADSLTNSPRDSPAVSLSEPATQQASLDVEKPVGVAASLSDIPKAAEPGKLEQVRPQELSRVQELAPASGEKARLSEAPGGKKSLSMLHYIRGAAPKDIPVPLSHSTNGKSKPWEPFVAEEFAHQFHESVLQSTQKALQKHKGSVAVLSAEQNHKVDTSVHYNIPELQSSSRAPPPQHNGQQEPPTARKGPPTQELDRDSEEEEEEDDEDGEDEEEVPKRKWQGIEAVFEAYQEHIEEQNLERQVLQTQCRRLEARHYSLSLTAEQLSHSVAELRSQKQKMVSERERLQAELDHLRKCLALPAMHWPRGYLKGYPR
inactive: [6] 0.008 | [7] 0.033 | [9] -0.046 | [10] -0.066

H3-3A (UniProt P84243)
inactive: [1] 0.082 | [6] 0.038 | [7] -0.184 | [8] -0.066 | [9] 0.106

IDH3A isoform 2 (UniProt P50213)
inactive: [2] -0.206 | [6] -0.016 | [8] -0.141 | [5] 0.051

FAT2 (UniProt Q9NYQ8)
inactive: [2] -0.148 | [3] 0.131 | [6] 0.306 | [7] 0.372 | [4] -0.149 | [8] -0.184 | [9] 0.121 | [5] 0.006 | [10] -0.006

GID4 (UniProt Q8IVV7)
inactive: [1] 0 | [3] 0.054 | [6] -0.006 | [7] 0.009 | [4] 0.034 | [8] 0.052 | [9] 0.032 | [10] 0.044

GEMIN2 (UniProt O14893)
inactive: [1] 0.032 | [2] -0.043 | [3] 0.001 | [6] 0.061 | [7] -0.129 | [4] 0.02 | [9] -0.013 | [5] 0.029 | [10] -0.149

GOLGA8R (UniProt I6L899)
inactive: [2] -0.009 | [6] -0.059 | [7] 0.242 | [4] 0.324 | [8] -0.033 | [9] -0.067 | [5] 0.108 | [10] -0.038

GBA2 (UniProt Q9HCG7)
Chain of UniProt Q9HCG7 (Q9HCG7 whole entry, looked up): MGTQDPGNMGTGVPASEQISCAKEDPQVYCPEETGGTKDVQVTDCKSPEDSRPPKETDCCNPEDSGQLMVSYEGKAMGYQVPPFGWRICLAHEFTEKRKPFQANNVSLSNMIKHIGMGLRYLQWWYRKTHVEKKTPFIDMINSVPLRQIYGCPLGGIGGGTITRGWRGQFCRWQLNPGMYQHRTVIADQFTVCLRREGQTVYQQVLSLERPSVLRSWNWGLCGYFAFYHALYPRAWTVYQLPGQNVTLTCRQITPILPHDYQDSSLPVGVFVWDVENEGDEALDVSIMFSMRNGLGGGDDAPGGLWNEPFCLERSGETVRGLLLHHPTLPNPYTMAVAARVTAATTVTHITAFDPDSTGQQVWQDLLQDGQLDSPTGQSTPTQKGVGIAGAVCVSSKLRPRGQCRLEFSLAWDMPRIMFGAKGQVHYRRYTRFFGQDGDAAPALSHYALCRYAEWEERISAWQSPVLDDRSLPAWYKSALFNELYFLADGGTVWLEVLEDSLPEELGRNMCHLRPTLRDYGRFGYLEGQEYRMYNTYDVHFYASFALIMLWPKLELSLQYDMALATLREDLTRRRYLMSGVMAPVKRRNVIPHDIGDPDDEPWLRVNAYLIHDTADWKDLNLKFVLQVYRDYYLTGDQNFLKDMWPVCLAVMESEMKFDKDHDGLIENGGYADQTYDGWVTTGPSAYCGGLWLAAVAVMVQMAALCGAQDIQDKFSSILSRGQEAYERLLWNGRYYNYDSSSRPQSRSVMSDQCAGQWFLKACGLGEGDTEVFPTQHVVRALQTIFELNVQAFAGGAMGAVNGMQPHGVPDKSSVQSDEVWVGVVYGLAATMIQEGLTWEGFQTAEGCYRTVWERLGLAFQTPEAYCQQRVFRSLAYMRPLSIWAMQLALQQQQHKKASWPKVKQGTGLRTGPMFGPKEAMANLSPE
inactive: [1] 0.091 | [2] 0.094 | [3] 0.051 | [6] 0.004 | [7] 0.041 | [8] -0.053 | [9] 0.067 | [5] 0.056

HAUS4 (UniProt Q9H6D7)
Chain of UniProt Q9H6D7 (Q9H6D7 whole entry, looked up): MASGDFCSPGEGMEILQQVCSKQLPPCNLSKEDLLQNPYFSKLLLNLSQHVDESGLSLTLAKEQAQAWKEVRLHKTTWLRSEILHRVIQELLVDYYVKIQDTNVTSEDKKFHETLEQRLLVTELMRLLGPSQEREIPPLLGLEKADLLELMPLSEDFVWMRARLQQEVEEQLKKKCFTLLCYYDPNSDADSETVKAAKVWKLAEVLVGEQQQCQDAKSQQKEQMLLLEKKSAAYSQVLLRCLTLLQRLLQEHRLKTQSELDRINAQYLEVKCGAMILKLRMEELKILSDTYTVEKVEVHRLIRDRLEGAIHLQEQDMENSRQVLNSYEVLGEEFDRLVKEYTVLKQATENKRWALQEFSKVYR
inactive: [1] 0.068 | [3] 0.024 | [6] 0.139 | [7] -0.303 | [4] 0.015 | [8] 0.041 | [9] -0.195 | [10] -0.259

IFITM3 (UniProt Q01628)
Chain of UniProt Q01628 (Q01628 whole entry, looked up): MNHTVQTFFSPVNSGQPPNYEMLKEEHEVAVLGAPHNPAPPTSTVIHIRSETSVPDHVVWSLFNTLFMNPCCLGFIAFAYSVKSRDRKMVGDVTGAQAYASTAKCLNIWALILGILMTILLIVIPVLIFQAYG
inactive: [1] -0.038 | [2] -0.027 | [3] 0.069 | [6] -0.085 | [7] 0.22 | [8] -0.002 | [9] -0.094 | [5] 0.038 | [10] 0.07

IGF2 isoform 3 (UniProt P01344)
inactive: [2] -0.07 | [7] 0.175 | [9] 0.03 | [5] -0.13

FYB1 isoform 3 (UniProt O15117)
Chain of UniProt O15117 (O15117 whole entry, looked up): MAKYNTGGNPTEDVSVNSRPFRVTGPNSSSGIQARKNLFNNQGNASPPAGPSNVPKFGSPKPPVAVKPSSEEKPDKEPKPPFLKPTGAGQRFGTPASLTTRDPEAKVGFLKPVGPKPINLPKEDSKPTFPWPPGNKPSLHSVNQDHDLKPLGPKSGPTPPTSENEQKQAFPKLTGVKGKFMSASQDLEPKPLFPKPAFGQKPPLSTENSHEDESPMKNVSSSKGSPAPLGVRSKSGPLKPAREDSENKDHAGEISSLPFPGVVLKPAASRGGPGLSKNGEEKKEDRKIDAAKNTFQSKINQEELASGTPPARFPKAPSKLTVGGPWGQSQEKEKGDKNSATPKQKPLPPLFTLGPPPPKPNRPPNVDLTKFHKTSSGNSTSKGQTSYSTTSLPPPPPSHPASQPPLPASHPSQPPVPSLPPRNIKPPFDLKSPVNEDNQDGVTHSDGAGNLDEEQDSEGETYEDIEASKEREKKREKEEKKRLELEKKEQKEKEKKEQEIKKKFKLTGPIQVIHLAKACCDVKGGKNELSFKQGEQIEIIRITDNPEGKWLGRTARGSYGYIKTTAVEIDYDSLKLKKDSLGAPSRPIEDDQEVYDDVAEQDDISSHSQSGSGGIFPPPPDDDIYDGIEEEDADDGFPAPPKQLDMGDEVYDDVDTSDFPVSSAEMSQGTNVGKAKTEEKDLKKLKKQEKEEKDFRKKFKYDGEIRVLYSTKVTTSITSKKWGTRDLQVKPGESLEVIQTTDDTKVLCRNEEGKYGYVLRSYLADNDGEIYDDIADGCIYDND
inactive: [1] -0.025 | [2] -0.11 | [3] 0.046 | [4] 0.057 | [8] 0.009 | [9] 0.067 | [5] 0.021 | [10] -0.083
active: [7] -0.344

GGA2 (UniProt Q9UJY4)
inactive: [1] 0.038 | [2] -0.089 | [3] 0.032 | [6] 0.036 | [7] 0.053 | [8] -0.025 | [9] 0.015 | [5] 0.009 | [10] -0.177

GPS2 (UniProt Q13227)
active: [10] 0.31
inactive: [1] -0.114 | [2] 0.019 | [3] 0.208 | [8] -0.221 | [5] 0.047

ICMT (UniProt O60725)
inactive: [1] 0.099 | [2] 0.074 | [3] 0.331 | [7] 0.078 | [8] -0.518 | [9] -0.107 | [5] 0.01 | [10] -0.42

FBXO9 (UniProt Q9UK97)
Chain of UniProt Q9UK97 (Q9UK97 whole entry, looked up): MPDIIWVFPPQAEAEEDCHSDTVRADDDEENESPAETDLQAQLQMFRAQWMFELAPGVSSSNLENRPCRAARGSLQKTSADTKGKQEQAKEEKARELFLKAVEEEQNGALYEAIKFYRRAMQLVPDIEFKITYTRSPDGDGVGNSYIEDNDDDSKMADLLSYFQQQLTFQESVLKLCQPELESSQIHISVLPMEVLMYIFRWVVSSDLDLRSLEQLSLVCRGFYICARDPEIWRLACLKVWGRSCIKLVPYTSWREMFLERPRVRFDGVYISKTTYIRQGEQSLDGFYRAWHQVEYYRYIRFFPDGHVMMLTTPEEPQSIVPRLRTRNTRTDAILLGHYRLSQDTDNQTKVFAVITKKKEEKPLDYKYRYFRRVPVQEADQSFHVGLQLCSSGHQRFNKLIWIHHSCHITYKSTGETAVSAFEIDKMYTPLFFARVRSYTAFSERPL
inactive: [2] 0.028 | [6] -0.046 | [7] -0.03 | [4] -0.151 | [8] -0.071 | [9] 0.079 | [5] -0.081 | [10] -0.057

FMR1 (UniProt Q06787)
inactive: [1] -0.067 | [2] 0.151 | [6] 0.199 | [4] 0.045 | [5] -0.065 | [10] -0.022
